Among the data in PubChem BioAssay (NCI) are growth values, retold here.

Values joined by “and” are separate entries in the source; they are usually repeats but may differ in a detail not shown here. Equal values may be shown once. The panel holds about 83,000 compounds, 20% with a hit somewhere; the sample as a whole holds those more often.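 Compound tested at a single concentration for 48 hours in 96-well plates; a percent growth value below 10 was scored as active.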 Active and inactive are the calls of the source.

Among the test systems are NCI-H23 lung; NCI-H226 lung; NCI-H322M lung; HOP-62 NSCLC; NCI-H460 lung; HOP-92 NSCLC; NCI-H522 lung; A549/ATCC NSCLC; 786-0 renal; COLO 205 colon; DU-145 prostate; K-562 leukemia; MALME-3M melanoma; MDA-MB-231 breast; RXF 393 renal; SF-268 CNS; SF-295 CNS; SF-539 CNS; UACC-257 melanoma; M14 melanoma.
Common to all, as to test: NCI-60 one-dose screen, 48 h (100 = growth as untreated, 0 = no growth, -100 = all killed)
What all share (conditions): 10 µM unless noted

`CCOC(=O)Nc1nc2ccccc2[nH]1`: the growth is 102% (inactive) and 56.7% (inactive) in the assay with NCI-H23 lung; 104% (inactive) and 71.9% (inactive) with NCI-H226 lung; 107% (inactive) and 72.2% (inactive) in the assay with NCI-H322M lung; 106% (inactive) and 53.4% (inactive) with HOP-62 NSCLC; 106% (inactive) and 22.4% (inactive) with NCI-H460 lung; 104% (inactive) and 62.5% (inactive) in the assay on HOP-92 NSCLC. Moreover, the growth was 95.6% (inactive) and 46.8% (inactive) in the assay on NCI-H522 lung; 102% (inactive) and 55.4% (inactive) in the assay with A549/ATCC NSCLC; 98.5% (inactive) and 39% (inactive) in the assay with 786-0 renal; 119% (inactive) and 37.7% (inactive) with COLO 205 colon; 121% (inactive) and 38.4% (inactive) with DU-145 prostate; 103% (inactive) and 7.77% (active) in the assay with K-562 leukemia. The growth with MALME-3M melanoma is 101% (inactive) and 52.5% (inactive); in the assay with MDA-MB-231 breast, 110% (inactive) and 64% (inactive); with RXF 393 renal it was 118% (inactive) and 66.3% (inactive); in the assay on SF-268 CNS, 115% (inactive) and 48.8% (inactive); in the assay on SF-295 CNS, 101% (inactive) and 8.06% (active); in the assay with SF-539 CNS, 105% (inactive) and 28.5% (inactive). The growth was 93.2% (inactive) and 58% (inactive) in the assay on UACC-257 melanoma; 105% (inactive) and 22.4% (inactive) in the assay with M14 melanoma.

Turning to `NC(=O)C1CC2C=CC1C2` (centres undefined), the growth in the assay on NCI-H23 lung was 92.1% (inactive) and 106% (inactive); with NCI-H226 lung, 97.7% (inactive) and 98.9% (inactive); with NCI-H322M lung, 104% (inactive) and 107% (inactive); with HOP-62 NSCLC, 91.2% (inactive) and 98.4% (inactive); in the assay with NCI-H460 lung, 103% (inactive) and 110% (inactive); in the assay with HOP-92 NSCLC, 101% (inactive) and 94.5% (inactive). Further, the growth in the assay with NCI-H522 lung is 106% (inactive) and 94.2% (inactive); in the assay with A549/ATCC NSCLC, 96.2% (inactive) and 100% (inactive); with 786-0 renal it was 98% (inactive) and 116% (inactive); with COLO 205 colon it was 96.8% (inactive) and 120% (inactive); in the assay with DU-145 prostate, 114% (inactive) and 115% (inactive); with K-562 leukemia it was 103% (inactive) and 93.9% (inactive). The growth is 69.2% (inactive) and 124% (inactive) with MALME-3M melanoma; 101% (inactive) and 99.1% (inactive) with MDA-MB-231 breast; 108% (inactive) and 89.7% (inactive) in the assay with RXF 393 renal; 118% (inactive) and 108% (inactive) in the assay with SF-268 CNS; 113% (inactive) and 95.2% (inactive) in the assay on SF-295 CNS; 95.2% (inactive) and 112% (inactive) in the assay on SF-539 CNS. Besides, the growth is -24.1% (active) with UACC-257 melanoma; 106% (inactive) and 87.4% (inactive) with M14 melanoma.

Consider `NC(=O)NO`, for which the growth in the assay on NCI-H23 lung is 102% (inactive) and 62.3% (inactive); in the assay with NCI-H226 lung it was 106% (inactive) and 74.1% (inactive); with NCI-H322M lung, 107% (inactive) and 77.1% (inactive); in the assay on HOP-62 NSCLC it was 109% (inactive) and 73.2% (inactive); in the assay with NCI-H460 lung, 106% (inactive) and 62.3% (inactive); in the assay on HOP-92 NSCLC, 101% (inactive) and 60.6% (inactive). The growth in the assay on NCI-H522 lung was 98.7% (inactive) and 82.7% (inactive); in the assay on 786-0 renal, 103% (inactive) and 59.7% (inactive); in the assay with COLO 205 colon, 118% (inactive) and 87.4% (inactive); with DU-145 prostate, 110% (inactive) and 56.7% (inactive); in the assay on K-562 leukemia, 113% (inactive) and 77% (inactive); in the assay on MALME-3M melanoma, 102% (inactive) and 57.8% (inactive). Further, the growth with MDA-MB-231 breast is 98.8% (inactive) and 84.4% (inactive); in the assay with RXF 393 renal, 116% (inactive) and 25.5% (inactive); in the assay on SF-268 CNS it was 102% (inactive) and 70.4% (inactive); in the assay with SF-295 CNS it was 99.4% (inactive) and 50.3% (inactive); in the assay on SF-539 CNS it was 104% (inactive) and 47.4% (inactive); in the assay with UACC-257 melanoma, 102% (inactive) and 44% (inactive). Also, the growth with M14 melanoma was 104% (inactive).

With `O=C(O)CCCCc1ccc([N+](=O)[O-])cc1`, the growth in the assay on NCI-H23 lung is 99.6% (inactive) and 101% (inactive); in the assay with NCI-H226 lung it was 120% (inactive) and 108% (inactive); in the assay on NCI-H322M lung, 112% (inactive) and 96.7% (inactive); in the assay with HOP-62 NSCLC it was 103% (inactive); in the assay on NCI-H460 lung, 96.1% (inactive) and 120% (inactive); in the assay on HOP-92 NSCLC, 77.5% (inactive) and 83.8% (inactive). The growth in the assay with NCI-H522 lung is 91.7% (inactive) and 103% (inactive); in the assay on A549/ATCC NSCLC it was 97.6% (inactive) and 102% (inactive); with 786-0 renal, 102% (inactive) and 96.1% (inactive); in the assay on COLO 205 colon, 115% (inactive) and 113% (inactive); with DU-145 prostate, 106% (inactive) and 114% (inactive); in the assay with K-562 leukemia, 83.7% (inactive) and 103% (inactive). Also, the growth is 102% (inactive) and 106% (inactive) in the assay on MALME-3M melanoma; 112% (inactive) and 95% (inactive) in the assay on MDA-MB-231 breast; 116% (inactive) and 148% (inactive) in the assay with RXF 393 renal; 98.9% (inactive) and 115% (inactive) in the assay on SF-268 CNS; 113% (inactive) with SF-295 CNS; 94.3% (inactive) and 102% (inactive) with SF-539 CNS. For the same compound, the growth in the assay on UACC-257 melanoma was 125% (inactive) and 97.8% (inactive); in the assay with M14 melanoma, 102% (inactive) and 104% (inactive).
